Measurements: PubChem BioAssay
“And” between values parts separate entries of the source, which are not always exact repeats. Equal entries are not always repeated. The source made the active and inactive calls.

Experiments:
[1] = small molecules captured by biotinylated probe aFSTL3 – biochemical, small-molecule microarray, fluorescence 635/667, stem cell growth factor project, primary screen (AID 1064); settings: higher = more signal;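 further: measures binding of the biotinylated anti-FSTL3 antibody to printed compounds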
[2] = binders from COS7 lysate, DM2A8 probe, primary screen, torsin A project, cell lysate, small-molecule microarray, fluorescence 635/667 (AID 1065); settings: higher = more signal, COS7 lysate expressing mutant human TOR1A
[3] = small molecules captured by biotinylated probe aFGF2 – biochemical, small-molecule microarray, fluorescence 635/667, stem cell growth factor project, primary screen (AID 1067); settings: higher = more signal;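 further: measures binding of biotinylated aFGF2 protein to printed compounds on slides; z-score merges feature fluorescence and signal-to-noise across triplicate slides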
[4] = small molecules captured by biotinylated probe aFGF10 – biochemical, small-molecule microarray, fluorescence 635/667, stem cell growth factor project, primary screen (AID 1071); settings: higher = more signal;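 further: score merges 667 nm spot intensity and signal to noise from triplicate slides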
[5] = biological target: Neurogenic locus notch homolog protein 2 (Homo sapiens) (UniProt Q04721); test: small molecules binding Notch2 protein – biochemical, small-molecule microarray, 635 nm fluorescence, stem cell growth factors, primary screen (AID 1073); settings: higher = more signal
[6] = biological target: Pro-neuregulin-1, membrane-bound isoform (Homo sapiens) (UniProt Q02297); test: small molecules binding neuregulin-1 protein – biochemical, small-molecule microarray, fluorescence 635/667, psychiatric disease protein project, primary screen (AID 1075); settings: NRG1 binding, 635 nm fluorescence, higher = more signal;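 further: score combines 667 nm spot fluorescence with signal to noise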
[7] = tested on: Neuregulin-1 EGF-like domain; test: small molecules binding NRG1 EGF domain – biochemical, small-molecule microarray, 635 nm fluorescence, primary screen (AID 1081); settings: higher = more signal;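 further: binding of the protein to compounds printed on small-molecule microarray slides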
[8] = FRG1 expression reporter modulators in myotubes – cell-based, C2C12 myotubes, firefly/Renilla luciferase, luminescence, FRG1 inhibition for FSHD, primary screen (AID 1084); settings: FRG1 promoter luciferase, higher = more signal, called active from +8 up or from −8 down
[9] = small molecules captured by biotinylated probe aFST – biochemical, small-molecule microarray, fluorescence 635/667, stem cell growth factor project, primary screen (AID 1086); settings: higher = more signal;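 further: score merges 667 nm fluorescence with signal-to-noise of each printed compound spot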
[10] = binders of probe aHhip on microarray, primary screen, stem cell growth factor project, biochemical, small-molecule microarray, fluorescence 635/667 (AID 1087); settings: higher = more signal;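 further: score merges spot fluorescence at 667nm with spot signal to noise ratio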
[11] = tested on: PRMT1 (protein arginine N-methyltransferase 1); test: small molecules binding arginine methyltransferase PRMT1 – biochemical, small-molecule microarray, 635 nm fluorescence, primary screen (AID 1088); settings: higher = more signal;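 further: binding of Prmt1 protein to compounds spotted on small-molecule microarray slides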
[12] = growth effects on S. cerevisiae YJM789 – YJM789 clinical isolate, OD600, 24 h, basal, primary screen (AID 1089); settings: higher = more signal, called active from +8 up or from −8 down;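 further: growth of clinical yeast isolate S. cerevisiae YJM 789 seeded 1000 cells per well; test concentration not given here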
[13] = S. pombe growth modifiers, basal conditions – strain 972, OD600, 24 h, no modulator, primary screen (AID 1090);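 further: basal condition with compound alone and no growth modifier present; test concentration not given here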; settings: S. pombe 972 growth, higher = more signal, called active from +8 up or from −8 down
[14] = budding yeast growth modifiers under rapamycin – strain BY4716, OD600, 96 h, primary screen (AID 1091); further: test concentration not given here; settings: S. cerevisiae BY4716 + rapamycin, higher = more signal, called active from +8 up or from −8 down
[15] = biological target: Torsin-1A-interacting protein 2 (Homo sapiens) (UniProt Q8NFQ8); test: small molecules binding lysate-expressed LULL1 – cell lysate, human LULL1 lysate, 635/667 nm fluorescence, primary screen (AID 1092); settings: small-molecule microarray, hLULL1 lysate binding, 635 nm fluorescence; higher = more signal;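 further: probe is lysate of COS7 cells overexpressing human LULL1; score merges per-feature 667 nm fluorescence with signal-to-noise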
[16] = optical density change of DRC41 E. coli – strain DRC41, OD650, 24 h, E. coli filamentation project, primary screen (AID 1093);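 further: MC1000 strain lacking acrAB efflux and sulA so SOS filamentation is blocked; test concentration not given here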; settings: E. coli DRC41 growth, higher = more signal, called active from +8 up or from −8 down
[17] = probe aLefty2 binding to arrayed compounds – biochemical, biotinylated probe, 635/667 nm fluorescence, primary screen (AID 1094); settings: small-molecule microarray, higher = more signal;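 further: score merges spot fluorescence near 667 nm with spot signal-to-noise ratio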
[18] = tested on: Noggin (protein binding on small-molecule microarray); test: small molecules binding Noggin protein – biochemical, 635/667 nm fluorescence, primary screen (AID 1095); settings: 635 nm fluorescence, higher = more signal;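 further: score merges 667 nm feature fluorescence with signal to noise over triplicate slides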
[19] = biological target: Neurogenic locus notch homolog protein 3 (Homo sapiens) (UniProt Q9UM47); test: small molecules binding NOTCH3 protein – biochemical, 635/667 nm fluorescence, primary screen (AID 1096); settings: small-molecule microarray, 635 nm fluorescence, higher = more signal
[20] = probe aEGFR binding to arrayed compounds – biochemical, biotinylated probe, 635/667 nm fluorescence, primary screen (AID 1097); settings: small-molecule microarray, higher = more signal;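 further: probe is a biotinylated anti-EGFR antibody binding compounds printed on slides; score combines fluorescence near 667 nm and signal to noise of each spot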

Neurogenic locus notch homolog protein 2 (Homo sapiens), sequence (Q04721 whole entry, looked up, canonical isoform): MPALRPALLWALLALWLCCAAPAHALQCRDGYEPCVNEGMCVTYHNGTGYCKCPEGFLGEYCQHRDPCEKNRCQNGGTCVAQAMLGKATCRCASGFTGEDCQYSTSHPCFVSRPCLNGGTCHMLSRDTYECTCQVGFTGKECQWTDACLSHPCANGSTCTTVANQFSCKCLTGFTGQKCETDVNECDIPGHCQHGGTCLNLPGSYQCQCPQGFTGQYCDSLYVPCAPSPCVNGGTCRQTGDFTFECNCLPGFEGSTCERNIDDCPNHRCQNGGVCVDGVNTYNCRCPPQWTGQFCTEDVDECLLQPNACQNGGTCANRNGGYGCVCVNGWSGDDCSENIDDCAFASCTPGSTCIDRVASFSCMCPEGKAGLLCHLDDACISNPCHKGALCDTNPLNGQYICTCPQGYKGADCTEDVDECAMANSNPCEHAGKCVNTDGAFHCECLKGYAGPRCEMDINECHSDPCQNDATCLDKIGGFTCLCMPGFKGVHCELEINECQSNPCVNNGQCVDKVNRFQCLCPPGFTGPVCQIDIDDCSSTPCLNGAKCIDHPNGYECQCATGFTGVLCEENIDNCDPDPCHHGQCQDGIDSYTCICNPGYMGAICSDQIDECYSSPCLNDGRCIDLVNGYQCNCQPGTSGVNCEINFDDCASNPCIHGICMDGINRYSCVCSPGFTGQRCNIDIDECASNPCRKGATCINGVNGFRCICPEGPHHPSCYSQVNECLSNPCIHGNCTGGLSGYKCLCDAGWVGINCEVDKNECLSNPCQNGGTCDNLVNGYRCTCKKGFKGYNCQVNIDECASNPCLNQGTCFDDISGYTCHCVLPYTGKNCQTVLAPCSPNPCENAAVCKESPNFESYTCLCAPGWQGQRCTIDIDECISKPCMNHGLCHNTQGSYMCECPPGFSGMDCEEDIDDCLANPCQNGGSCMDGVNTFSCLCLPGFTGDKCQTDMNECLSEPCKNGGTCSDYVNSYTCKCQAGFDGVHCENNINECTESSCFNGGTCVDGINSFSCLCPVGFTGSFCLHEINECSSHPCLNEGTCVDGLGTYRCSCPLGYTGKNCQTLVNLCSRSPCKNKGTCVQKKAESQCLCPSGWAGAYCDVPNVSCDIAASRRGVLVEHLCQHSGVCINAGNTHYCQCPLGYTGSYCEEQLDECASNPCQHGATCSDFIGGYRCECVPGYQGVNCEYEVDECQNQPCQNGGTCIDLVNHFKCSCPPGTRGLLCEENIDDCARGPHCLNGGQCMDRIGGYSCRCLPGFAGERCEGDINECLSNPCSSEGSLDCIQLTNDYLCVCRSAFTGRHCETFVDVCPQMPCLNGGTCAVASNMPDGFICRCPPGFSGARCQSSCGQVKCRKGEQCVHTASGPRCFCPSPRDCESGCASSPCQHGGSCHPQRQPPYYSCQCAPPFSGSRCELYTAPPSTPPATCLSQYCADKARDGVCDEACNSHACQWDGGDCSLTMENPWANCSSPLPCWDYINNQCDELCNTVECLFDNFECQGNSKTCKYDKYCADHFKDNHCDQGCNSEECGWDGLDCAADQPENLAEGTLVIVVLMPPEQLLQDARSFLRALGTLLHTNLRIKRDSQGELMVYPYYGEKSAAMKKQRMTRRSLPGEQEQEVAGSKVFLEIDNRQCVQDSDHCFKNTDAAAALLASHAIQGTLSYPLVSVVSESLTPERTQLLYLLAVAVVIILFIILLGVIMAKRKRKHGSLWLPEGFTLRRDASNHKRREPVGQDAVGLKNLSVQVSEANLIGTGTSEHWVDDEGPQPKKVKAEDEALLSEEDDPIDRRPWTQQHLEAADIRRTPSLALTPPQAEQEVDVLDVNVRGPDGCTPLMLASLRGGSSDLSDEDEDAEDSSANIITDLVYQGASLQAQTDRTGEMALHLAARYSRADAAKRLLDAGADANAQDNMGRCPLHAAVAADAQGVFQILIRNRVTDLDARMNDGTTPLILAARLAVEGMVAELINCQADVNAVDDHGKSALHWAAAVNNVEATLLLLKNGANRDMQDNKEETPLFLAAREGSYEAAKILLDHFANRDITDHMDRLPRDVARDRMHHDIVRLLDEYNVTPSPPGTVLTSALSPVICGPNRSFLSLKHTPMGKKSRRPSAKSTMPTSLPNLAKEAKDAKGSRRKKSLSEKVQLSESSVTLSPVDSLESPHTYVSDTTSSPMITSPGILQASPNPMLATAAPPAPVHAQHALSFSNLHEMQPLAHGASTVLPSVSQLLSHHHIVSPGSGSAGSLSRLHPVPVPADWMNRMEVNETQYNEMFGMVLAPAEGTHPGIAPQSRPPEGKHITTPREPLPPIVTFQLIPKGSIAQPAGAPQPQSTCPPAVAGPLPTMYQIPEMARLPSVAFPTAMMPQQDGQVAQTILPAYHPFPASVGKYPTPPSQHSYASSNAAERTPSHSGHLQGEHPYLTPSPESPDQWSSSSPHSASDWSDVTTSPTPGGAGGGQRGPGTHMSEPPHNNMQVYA
Pro-neuregulin-1, membrane-bound isoform (Homo sapiens), sequence (Q02297 whole entry, looked up, the tested form may be a part, canonical isoform): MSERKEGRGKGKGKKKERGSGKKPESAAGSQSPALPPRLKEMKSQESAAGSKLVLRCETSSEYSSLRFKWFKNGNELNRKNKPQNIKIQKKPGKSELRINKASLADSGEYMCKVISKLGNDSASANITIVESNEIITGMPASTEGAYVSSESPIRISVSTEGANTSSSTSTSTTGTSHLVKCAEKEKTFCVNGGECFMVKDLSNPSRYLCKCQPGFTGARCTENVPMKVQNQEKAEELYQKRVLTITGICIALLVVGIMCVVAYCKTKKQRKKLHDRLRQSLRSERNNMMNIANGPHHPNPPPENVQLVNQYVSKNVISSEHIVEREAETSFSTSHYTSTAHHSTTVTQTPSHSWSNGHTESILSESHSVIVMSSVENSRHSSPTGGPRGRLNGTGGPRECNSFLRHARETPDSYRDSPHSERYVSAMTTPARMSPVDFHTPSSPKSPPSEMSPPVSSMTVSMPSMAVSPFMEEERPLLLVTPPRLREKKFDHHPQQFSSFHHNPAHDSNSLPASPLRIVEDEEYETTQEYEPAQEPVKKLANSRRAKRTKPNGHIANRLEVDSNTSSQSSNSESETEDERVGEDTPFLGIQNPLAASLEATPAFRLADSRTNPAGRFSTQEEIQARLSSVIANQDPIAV
Torsin-1A-interacting protein 2 (Homo sapiens), sequence (Q8NFQ8 whole entry, looked up): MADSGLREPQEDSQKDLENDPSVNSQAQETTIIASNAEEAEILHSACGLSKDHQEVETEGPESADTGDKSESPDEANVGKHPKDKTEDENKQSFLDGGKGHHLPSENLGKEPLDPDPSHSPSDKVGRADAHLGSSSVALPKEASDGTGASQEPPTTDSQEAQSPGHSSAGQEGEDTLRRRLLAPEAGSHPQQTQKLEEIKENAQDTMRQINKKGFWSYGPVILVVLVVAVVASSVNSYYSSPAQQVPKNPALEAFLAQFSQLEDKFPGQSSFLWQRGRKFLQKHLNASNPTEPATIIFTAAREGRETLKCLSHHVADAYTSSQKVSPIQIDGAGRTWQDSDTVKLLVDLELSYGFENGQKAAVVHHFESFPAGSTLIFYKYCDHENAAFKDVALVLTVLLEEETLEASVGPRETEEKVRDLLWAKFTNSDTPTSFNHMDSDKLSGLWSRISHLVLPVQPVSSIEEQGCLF

| Structure (SMILES) | composite z-score [1] | composite z-score [2] | composite z-score [3] | composite z-score [4] | composite z-score [5] | composite z-score [6] | composite z-score [7] | z-score [8] | composite z-score [9] | composite z-score [10] | composite z-score [11] | z-score [12] | z-score [13] | z-score [14] | composite z-score [15] | z-score [16] | composite z-score [17] | composite z-score [18] | composite z-score [19] | composite z-score [20] |
| --- | --- | --- | --- | --- | --- | --- | --- | --- | --- | --- | --- | --- | --- | --- | --- | --- | --- | --- | --- | --- |
| C[C@@H]1CN2[C@@H](CC[C@@H](C)[C@@H]2c2ccc(Br)cc2)C(=O)O1 | -0.267 and -0.0033 | -0.0199 and 0.174 | -0.116 and -0.0583 | 0.215 and 0.604 | 0.275 and 0.18 | -0.368 and 0.158 | -0.704 and -0.829 | -0.735 (inactive) and -1.38 (inactive) | -0.145 and 0.0701 | -0.0994 and -0.274 | -0.477 and -0.0962 | 0.327 (inactive) and -1.72 (inactive) | 0.398 (inactive) and -0.794 (inactive) | 1.74 (inactive) and -0.538 (inactive) | -0.625 and 0.0053 | 0.0454 (inactive) and 0.082 (inactive) | -0.166 and -0.18 | 0.0137 and 0.546 | -0.307 and -0.733 | -0.111 and -0.154 |
| C=CCN(C(=O)C1N(c2c(Cl)cccc2CO)C(=O)C2C(C(=O)O)C3C=CC21O3)C(C)(C)C (stereo not given) | -0.933 and 1.87 | -1.67 and -0.997 | -0.238 and -0.0459 | -0.782 and -0.419 | -0.872 and -1.15 | 0.0516 and -0.736 | 0.0868 and -0.844 | 0.756 (inactive) and -1.07 (inactive) | -0.347 and -0.422 | -1.01 and 0.51 | -0.17 and -0.656 | 0.61 (inactive) and -1.92 (inactive) | 0.857 (inactive) and -1.43 (inactive) | -0.509 (inactive) and -0.74 (inactive) | 0.893 and -1.28 | 2.58 (inactive) and 1.44 (inactive) | -0.359 and -0.152 | -1.7 and -1.45 | -0.873 and -0.616 | -0.403 and -0.366 |
| C=CCN(CCCCC)C(=O)C1N(CCCCCCO)C(=O)C2C(C(=O)O)C3C=CC21O3 (stereo not given) | 1.25 and 0.679 | -0.833 and -1.2 | -0.2 and -0.248 | -1.43 and -1.82 | -2.1 and -1.82 | -0.54 and 0.234 | 1.07 and 1.32 | -0.0502 (inactive) and -0.095 (inactive) | -0.855 and -1.02 | -0.331 and -0.287 | 0.19 and -0.725 | -0.657 (inactive) and -0.677 (inactive) | -0.849 (inactive) and -0.744 (inactive) | -0.44 (inactive) and -0.767 (inactive) | 0.565 and 1.97 | -0.617 (inactive) and -0.541 (inactive) | -0.126 and -0.0198 | -2.33 and -1.76 | -0.968 and -0.32 | -0.322 and -0.32 |
| COC(=O)[C@@]1(Cc2ccc(OC)cc2)[C@H]2c3cc(C(=O)N(C)C)n(Cc4ccc(O)c(OC)c4)c3C[C@H]2CN1C(=O)c1ccccc1 | 0.332 and 0.233 | 0.703 and 0.13 | -0.169 and 0.176 | 0.123 and 1.17 | 1.64 and 1.68 | 2.15 and 1.85 | 1.32 and 1.22 | 2.53 (inactive) and -0.466 (inactive) | 0.808 and 1.15 | 0.329 and 0.483 | -0.406 and 0.571 | 0.403 (inactive) and -0.731 (inactive) | 1.08 (inactive) and 1.73 (inactive) | 0.374 (inactive) and 2.03 (inactive) | 3.65 and 3.34 | 0.151 (inactive) and 0.266 (inactive) | 0.437 and 0.261 | 0.219 and 0.19 | 0.807 and 1.07 | 0.0395 and 0.0354 |
| C=CCN(C(=O)C1N(c2c(Cl)cccc2CO)C(=O)C2C(C(=O)O)C3C=CC21O3)c1ccc(OC)cc1 (stereo not given) | 0.778 and 0.859 | -1.57 and -1.33 | -0.119 and -0.252 | -0.653 and -1.76 | -1.09 and -1.92 | -0.515 and -0.497 | 0.507 and -0.579 | 1.48 (inactive) and -1.39 (inactive) | -0.826 and -0.934 | -0.283 and -0.517 | -0.406 and -0.949 | 0.188 (inactive) and -1.76 (inactive) | 0.0331 (inactive) and -1.23 (inactive) | -0.362 (inactive) and -0.691 (inactive) | -0.51 and -1.41 | 1.82 (inactive) and 2.06 (inactive) | -0.652 and -0.252 | -1.05 and -1.85 | -0.306 and -0.737 | -0.327 and -0.236 |
| C=CC[C@H](O)c1ccc(OCCO)cc1 | 0.857 and 0.327 | -0.688 and 0.148 | -0.153 | -1.16 and -0.746 | -1 and -1.04 | 0.524 and -0.434 | 0.176 and 0.997 | 0.831 (inactive) and 2.16 (inactive) | -0.396 and -0.905 | -0.261 and -0.296 | -0.145 and -1.37 | -0.192 (inactive) and -0.831 (inactive) | -0.228 (inactive) and -0.917 (inactive) | -0.389 (inactive) and -1.19 (inactive) | -0.435 and -2.14 | -0.646 (inactive) and -0.812 (inactive) | -0.0653 and -0.181 | -0.292 and 0.249 | -0.847 and -0.324 | -0.162 and -0.191 |
| C=CCN(CCCCC)C(=O)C1N(CCOCCO)C(=O)C2C(C(=O)O)C3C=CC21O3 (stereo not given) | 0.555 and 0.963 | -0.771 and -0.902 | -0.191 and -0.283 | -1.87 | -0.459 and -2.05 | 0.17 and -0.496 | 0.891 and 1.05 | 0.306 (inactive) and 0.0282 (inactive) | -0.211 and -0.726 | -0.171 and -0.182 | -1.77 and -0.751 | 0.322 (inactive) and 0.513 (inactive) | 0.0056 (inactive) and 0.398 (inactive) | 0.912 (inactive) and 1.09 (inactive) | 0.0037 and 0.198 | -0.45 (inactive) and -0.546 (inactive) | -0.0617 and -0.142 | -1.17 and -2.1 | -0.574 and -1.05 | -0.275 and -0.367 |
